Experimental findings from PubChem BioAssay (NCI) are described below.

The panel holds about 83,000 compounds, 20% with a hit somewhere; the sample as a whole holds those more often.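 96-well plates, one dose, 48 hours. Percent growth reported; active if below 10.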 Unmarked numbers belong to inactive results. Activity calls are given as the source filed them.

Some test systems named below: DU-145 prostate; K-562 leukemia; MALME-3M melanoma; MDA-MB-231 breast; RXF 393 renal; SF-268 CNS; SF-295 CNS; SF-539 CNS; UACC-257 melanoma; M14 melanoma; HCT-15 colon; HT29 colon; SNB-75 CNS; SNB-19 CNS; U251 CNS; PC-3 prostate; SK-MEL-5 melanoma; UACC-62 melanoma; LOX IMVI melanoma; SK-MEL-28 melanoma.
Experiment in all cases: NCI-60 one-dose screen, 48 h (100 = growth as untreated, 0 = no growth, -100 = all killed)
Holding throughout (details): 10 µM unless noted

In the case of `Cc1ccc(NC(=O)c2sc3nc(C)c(Br)c(C)c3c2N)cc1`, the growth with DU-145 prostate was 66.6%; in the experiment with K-562 leukemia it was 95.5%; in the experiment on MALME-3M melanoma it was 53.8%; in the experiment with MDA-MB-231 breast it was 55.3%; in the experiment with RXF 393 renal, 43.3%; in the experiment with SF-268 CNS, 49%. Also, the growth in the experiment on SF-295 CNS was 60%; with SF-539 CNS it was 65.1%; with UACC-257 melanoma it was 90.3%; with M14 melanoma it was 79%; in the experiment on HCT-15 colon, 93.4%; with HT29 colon, 87.4%. Moreover, the growth was 20.9% in the experiment on SNB-75 CNS; 66.3% in the experiment on SNB-19 CNS; 50.8% with U251 CNS; 53.7% in the experiment with PC-3 prostate; 73.1% in the experiment on SK-MEL-5 melanoma; 67.2% in the experiment with UACC-62 melanoma. Also, the values for the growth in the experiment with LOX IMVI melanoma and with SK-MEL-28 melanoma were 62.1% and 75.4%, respectively.

Consider `CCN1C(=S)N(c2ccccc2)C2NC(=S)N(/N=C/C=C/c3ccccc3OC)C21` (stereo not given), for which the growth in the experiment with DU-145 prostate is 7.01% (active); in the experiment with K-562 leukemia, 8.73% (active); in the experiment with MALME-3M melanoma, 54.1%; in the experiment on MDA-MB-231 breast, 10.5%; in the experiment on RXF 393 renal, 26.3%; in the experiment with SF-268 CNS, 54.5%. Besides, the growth is 13.7% in the experiment on SF-295 CNS; -18.3% (active) in the experiment on SF-539 CNS; 43.2% in the experiment on UACC-257 melanoma; 3.35% (active) in the experiment on M14 melanoma; 12.9% with HCT-15 colon; 1.16% (active) with HT29 colon. For the same compound, the growth is -1.02% (active) with SNB-75 CNS; 31.3% in the experiment with SNB-19 CNS; 3.1% (active) with U251 CNS; 30.1% with PC-3 prostate; 14.1% in the experiment on SK-MEL-5 melanoma; 25.7% with UACC-62 melanoma. The growth in the experiment with LOX IMVI melanoma is 15.4%; in the experiment on SK-MEL-28 melanoma it was 47.8%.

As for `COc1ccc(OC)c(/C=N/Nc2ncnc3c2c(C)nn3C)c1`, the growth in the experiment on DU-145 prostate is 108%; in the experiment on K-562 leukemia, 93.2%; with MALME-3M melanoma, 119%; in the experiment on MDA-MB-231 breast, 81%; in the experiment with RXF 393 renal, 96.9%; in the experiment with SF-268 CNS, 87.1%. Moreover, the growth with SF-295 CNS is 99.7%; in the experiment on SF-539 CNS it was 105%; in the experiment on UACC-257 melanoma it was 112%; in the experiment on M14 melanoma it was 101%; with HCT-15 colon, 100%; with HT29 colon, 88.3%. Besides, the growth was 104% in the experiment with SNB-75 CNS; 98.3% in the experiment on SNB-19 CNS; 96.6% in the experiment on U251 CNS; 99.6% with PC-3 prostate; 98% with SK-MEL-5 melanoma; 93.5% with UACC-62 melanoma. Besides, the growth with LOX IMVI melanoma is 99.5%; in the experiment with SK-MEL-28 melanoma, 98.8%.

As to `CN(C)c1ccc(-c2c(C#N)c(N)nn2C(=O)c2ccc(NC(=O)c3ccccn3)cc2)cc1`, the growth with DU-145 prostate was 102%; in the experiment on K-562 leukemia it was 66.9%; in the experiment on MALME-3M melanoma it was 110%; with MDA-MB-231 breast it was 108%; with RXF 393 renal it was 117%; in the experiment on SF-268 CNS, 94.1%. Moreover, the growth in the experiment on SF-295 CNS was 99%; in the experiment with SF-539 CNS, 92%; with UACC-257 melanoma, 112%; in the experiment with M14 melanoma, 84.1%; in the experiment with HCT-15 colon it was 85.2%; in the experiment on HT29 colon, 113%. In addition, the growth in the experiment with SNB-75 CNS was 102%; in the experiment with SNB-19 CNS it was 99.4%; with U251 CNS, 99.3%; with PC-3 prostate, 77.4%; in the experiment on SK-MEL-5 melanoma, 101%; in the experiment with UACC-62 melanoma, 73.2%. Besides, the growth in the experiment with LOX IMVI melanoma was 65.3%; with SK-MEL-28 melanoma it was 108%.

Consider `N#Cc1c(-c2ccccc2)cc(-c2ccc(Nc3nc(Nc4ccc(Cl)cc4)nc(Nc4ccc(Cl)cc4)n3)cc2)nc1N`, for which the growth in the experiment on DU-145 prostate is 34%; in the experiment with K-562 leukemia, 32.6%; with MALME-3M melanoma it was -68.1% (active); with MDA-MB-231 breast it was -31.2% (active); in the experiment on RXF 393 renal, -44.5% (active); in the experiment with SF-268 CNS, 51.9%. In addition, the growth in the experiment on SF-295 CNS was 75.5%; in the experiment with SF-539 CNS it was -53.9% (active); in the experiment with UACC-257 melanoma, -12.1% (active); in the experiment on M14 melanoma, 2% (active); in the experiment with HCT-15 colon, -38.3% (active); in the experiment with HT29 colon it was 9.85% (active). In addition, the growth in the experiment with SNB-75 CNS was 66%; with SNB-19 CNS, 100%; in the experiment with U251 CNS it was -35.4% (active); in the experiment on PC-3 prostate it was 20.7%; with SK-MEL-5 melanoma it was -13.8% (active); in the experiment on UACC-62 melanoma it was 54.5%. Also, the growth in the experiment with LOX IMVI melanoma is -88.7% (active); in the experiment with SK-MEL-28 melanoma, -80.9% (active).

For the compound `C=C1C(=O)O[C@H]2[C@H]1CC/C(COC(=O)c1cc3ccccc3s1)=C\CC[C@@]1(C)O[C@@H]21`, the growth in the experiment on DU-145 prostate is -80.6% (active); with K-562 leukemia, 2.38% (active); in the experiment on MALME-3M melanoma it was -67.2% (active); with MDA-MB-231 breast, -66.1% (active); with RXF 393 renal, -88.8% (active); with SF-268 CNS, -60.6% (active). Also, the growth was 32% with SF-295 CNS; -88.4% (active) in the experiment on SF-539 CNS; -63.3% (active) with UACC-257 melanoma; -81.1% (active) in the experiment on M14 melanoma; -62.4% (active) in the experiment on HCT-15 colon; -75.4% (active) in the experiment on HT29 colon. The growth was -7.28% (active) in the experiment on SNB-75 CNS; -9.05% (active) in the experiment with SNB-19 CNS; -82.6% (active) in the experiment with U251 CNS; -56% (active) in the experiment on PC-3 prostate; -93.8% (active) in the experiment on SK-MEL-5 melanoma; -61.1% (active) in the experiment with UACC-62 melanoma. Moreover, the growth with LOX IMVI melanoma is -83.7% (active); with SK-MEL-28 melanoma, -70.7% (active).

As for `COc1ccc(C(=O)Nc2cccc(-c3cc(=O)c4c(OC)c(OC)c(OC)cc4o3)c2)cc1`, the growth was 56.5% in the experiment with DU-145 prostate; 20.6% in the experiment on K-562 leukemia; 53.4% in the experiment with MALME-3M melanoma; 57.2% in the experiment on MDA-MB-231 breast; 53.6% with RXF 393 renal; 58.4% in the experiment with SF-268 CNS. Also, the growth was 59.6% in the experiment with SF-295 CNS; 66.3% in the experiment on SF-539 CNS; 105% with UACC-257 melanoma; 68% in the experiment with M14 melanoma; 45.2% in the experiment on HCT-15 colon; 46.7% in the experiment on HT29 colon. Also, the growth was 67.6% with SNB-75 CNS; 64.6% in the experiment with SNB-19 CNS; 72.3% with U251 CNS; 31.9% with PC-3 prostate; 50.2% with SK-MEL-5 melanoma; 55.4% with UACC-62 melanoma. Further, the growth in the experiment on LOX IMVI melanoma is 41.9%; in the experiment with SK-MEL-28 melanoma it was 69%.

On to `N#CSCC1CC(O)(c2ccccc2)CC(c2ccc(F)cc2)O1` (stereo not given), for which the growth is -27.8% (active) with DU-145 prostate; 20.7% with K-562 leukemia; 29.1% in the experiment with MALME-3M melanoma; -1.42% (active) in the experiment with MDA-MB-231 breast; -35.3% (active) with RXF 393 renal; -26.3% (active) in the experiment with SF-268 CNS. Also, the growth with SF-295 CNS was -17.2% (active); in the experiment with SF-539 CNS, 21%; in the experiment with UACC-257 melanoma, 69.1%; in the experiment on M14 melanoma, -35.6% (active); in the experiment with HCT-15 colon, 16.5%; in the experiment with HT29 colon, -0.0912% (active). The growth was -25.8% (active) with SNB-75 CNS; 31.9% in the experiment with SNB-19 CNS; -51.2% (active) in the experiment on U251 CNS; 25.8% with PC-3 prostate; 22.1% with SK-MEL-5 melanoma; 11.4% with UACC-62 melanoma. Also, the growth is -46.8% (active) in the experiment on LOX IMVI melanoma and 43.9% in the experiment on SK-MEL-28 melanoma.
